Assay results as given in PubChem BioAssay (NCATS).
Inconclusive results are not listed. The source made the active and inactive calls. Calls come from the whole dose curve; as a rule, active = well fitted cell-killing curve with a large enough effect; inconclusive = small, poorly fitted or top-dose-only effect, or effect the other way; inactive = no such curve, though single readings can be large or run the other way.

test: Viability qHTS for spleen associated tyrosine kinase inhibitor (SYKi) naive MV4-11 cells (AID 1963823); conditions: MV4-11 AML viability, CellTiter-Glo luminescence, 72 h; series mostly up to 45 µM; note: nearly all actives have a fitted effect of over 40% in size
How it was run: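 qHTS, SYK inhibitor-naive MV4-11; 500 cells/well; 72 hr compound exposure, 37 C; CellTiter-Glo added, 10 min RT; luminescence read.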
Potency is the fitted concentration of half-maximal effect.

SMILES | Potency | viability (% of control)
CN(Cc1ccc(C(=O)O)cc1)c1ccc(OCc2c(-c3c(Cl)cccc3Cl)noc2C2CC2)nc1C(F)(F)F | 20.6 µM (active) | 
C[C@@H]1C(=O)OC[C@H]2C(C(=O)O)=C[C@@H]3CC(C)(C)C[C@]312 | inactive | 
CC[C@H](C)/C=C(C)/C=C/C1=CC2=C(Cl)C(=O)[C@](C)(O)[C@H](OC(C)=O)[C@H]2CO1 | 12.8 µM (active) | 
N#CC1C(=O)Nc2scc(-c3ccc(-c4ccccc4O)cc3)c2C1=O (configuration not stated) | inactive | 
C[C@@H](OC(=O)/C=C/c1ccc(O)cc1)C1=C[C@]2(C=C[C@@H]3C(C(=O)O)=CO[C@@H](O[C@@H]4O[C@H](CO[C@@H]5O[C@H](CO)[C@@H](O)[C@H](O)[C@H]5O)[C@@H](O)[C@H](O)[C@H]4O)[C@@H]32)OC1=O | inactive | 
C[C@@H]1O[C@@H](O[C@@H]2[C@@H](O)[C@H](O[C@H]3[C@H](O[C@H]4CC[C@@]5(C)C(CC[C@]6(C)C5CC=C5[C@@H]7CC(C)(C)CC[C@]7(C(=O)O[C@@H]7O[C@H](CO)[C@@H](O)[C@H](O)[C@H]7O)CC[C@]56C)C4(C)C)O[C@H](C(=O)O)[C@@H](O)[C@@H]3O)OC[C@H]2O)[C@H](O)[C@H](O)[C@H]1O (some centres not stated) |  | 62.1% [at 9.25 µM] (inactive)
C[C@@H]1O[C@@H](O[C@H]2[C@H](OC(=O)[C@]34CCC(C)(C)C[C@H]3C3=CCC5[C@@]6(C)C[C@H](O)[C@H](O[C@@H]7O[C@H](CO)[C@@H](O)[C@H](O)[C@H]7O)[C@@](C)(CO)C6[C@H](O)C[C@@]5(C)[C@]3(C)CC4)OC[C@H](O)[C@@H]2O)[C@H](O)[C@H](O)[C@H]1O[C@@H]1OC[C@@H](O)[C@H](O[C@@H]2OC[C@](O)(CO)[C@H]2O)[C@H]1O (some centres not stated) |  | 85.2% [at 9.25 µM] (inactive)
